A selection: hits, their analogues and other compounds. The true share with any hit is near 6.6%.
TGFb SMAD3 inh – qHTS for Inhibitors of TGF-b | HepG2 CAGA-GFP TGF-b/SMAD3 reporter, GFP fluorescence, 18 h; TGF-beta stimulated, 500 pg/mL final | Potency, µM (top dose mostly 46.1 µM), actives largely listed as inhibitors | 410,000 compounds, 1.2% hits; also: nearly all actives have a fitted effect of over 65% in size
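Smad-responsive CAGA-GFP expression was quantified in HEPG2 cells exposed to compounds and 500 pg/mL final TGF-beta for 18 h at 37 degrees C; unstimulated wells defined full inhibition.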
HT1080-NT tox – qHTS for induction of synthetic lethality in tumor cells producing 2HG: qHTS for the HT-1080-NT fibrosarcoma cell line | HT-1080-NT fibrosarcoma viability, CellTiter-Glo ATP luminescence, 48 h | Potency, µM (series often up to 46.1 µM), most hits filed as cytotoxic | 360,000 compounds, 1.6% hits | AID 686970, 2013;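 also: NT is the 2HG producing partner of a matched IDH1 knockdown line; nearly all actives have a fitted effect of over 55% in size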
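HT-1080-NT; 750 cells/well; 5% FBS RPMI; 48 h compound, 37 degrees C; CellTiter-Glo luminescence; curve fitting and curve-class assignment.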
KB-V1 cytotox – qHTS assay for MDR1-selective chemotherapeutics: Primary screen using the drug-selected MDR subline cells KB-V1. KB-V1 MDR cells viability, CellTiter-Glo, 72 h. Potency, µM (doses to about 46.1 µM), usual class: cytotoxic. 400,000 compounds, 3.4% hits; also: nearly all actives have a fitted effect of over 60% in size
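In this primary screen, KB-V1 cells overexpressing P-gp are incubated with library compounds (lowest to highest concentration) for 72 h at 37 degrees C before a luminescent ATP viability read.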
HT1080 IDH1KD tx – qHTS for induction of synthetic lethality in tumor cells producing 2HG: qHTS for the HT-1080-IDH1KD cell line; HT-1080 IDH1 knockdown viability, ATP luminescence, 48 h; Potency, µM (titrated, usually from 46.1 µM), most hits filed as cytotoxic; 360,000 compounds, 2% hits; AID 686971, 2013
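% activity derives from luminescence (CellTiter-Glo), normalised to DMSO and no-cell wells. HT-1080-IDH1KD cells, 750/well, had 48 h compound exposure at 37 °C.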
KB-3-1 cytotox – qHTS assay for MDR1-selective chemotherapeutics: Primary screen using the parental adenocarcinoma cell KB-3-1; KB-3-1 viability, CellTiter-Glo ATP luminescence, 72 h; Potency, µM (top dose mostly 46.1 µM), hits mostly cytotoxic; 400,000 compounds, 1.4% hits; AID 1347075, 2019; also: nearly all actives have a fitted effect of over 60% in size
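Here the drug-naive KB-3-1 line serves as comparator for MDR sub-line selectivity; cells received compound titrations, 72 h at 37 °C, then CellTiter-Glo readout.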
HepG2 tox – qHTS for Inhibitors of TGF-b: Cytotox Counterscreen; HepG2 CAGA-GFP viability, ATP luminescence, 18 h; Potency, µM (top dose mostly 46.1 µM), usual class: cytotoxic; 410,000 compounds, 0.76% hits; AID 588856, 2011
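HepG2 CAGA-GFP cells (1000/well, DMEM with 1% FBS) received compound, then TGF-beta at 500 pg/mL final, and were incubated 18 hours at 37 degrees C. Viability was read by CellTiter-Glo luminescence. Media-only wells were set as complete cell-killing and DMSO as no toxicity.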
Numbers stand for hits; n = inactive; u = inconclusive; x = no result shown; [ ] = remark or other dose. Calls follow the shape of the dose curve; as a rule, active = well fitted curve in the direction sought with a large enough effect; inconclusive = small, poorly fitted or top-dose-only effect, or another doubt; inactive = no such curve, though single readings can be large; an effect the other way counts as inactive or inconclusive.

SMILES	TGFb SMAD3 inh	HT1080-NT tox	KB-V1 cytotox	HT1080 IDH1KD tx	KB-3-1 cytotox	HepG2 tox
c1nc(N2CCC(N3CCCC3)CC2)c2cc(-c3ccc4c(c3)OCO4)ccc2n1	x	x	n	x	n	x
CCN(C(=O)CCc1nc(-c2ccc(C)cc2)no1)c1cccc(C(F)(F)F)c1	u	x	n	x	n	n
CCCCNC(=O)C(CC)Sc1nnc(-c2ccc(F)cc2)c(-c2ccc(F)cc2)n1 (configuration not stated)	n	x	n	x	n	n
COc1ccccc1-c1noc(CCCC(=O)Nc2cccc(C(F)(F)F)c2)n1	13µM	x	n	x	n	n
O=S1(=O)CCOC[C@H](CC2CCCCC2)N1Cc1ccccc1	u	n	n	n	u	n
COc1c(Br)cc(Br)cc1/C=N/NC(=O)c1cccnc1	u	n	n	u	16.4µM	n
CN1CCN(S(=O)(=O)c2cccc(C(=O)Nc3nc(-c4ccccc4)cs3)c2)CC1	u	n	3.3µM	n	u	n
c1ccc(-c2nnc(-c3c[nH]c4ccccc34)nc2-c2ccccc2)cc1	u	n	n	n	n	n
CC1=C(C(=O)Nc2ccc(C)cc2C)C(c2ccc(O)cc2)n2nnnc2N1 (configuration not stated)	n	x	n	x	n	n
O=C(Nc1cc(-c2ccccc2)nn1C1CCCCC1)c1ccc(Cl)cc1	u	n	u	n	n	n
O=C(/C=C/c1ccccc1Cl)Nc1cccc([S+](=O)([O-])Nc2ccccc2F)c1	x	x	n	x	u	x
COc1cccc(CCNC(=O)c2cnc3sc(N4CCOCC4)nn3c2=O)c1	n	x	n	x	n	n
Clc1ccsc1-c1csc(-c2cccnc2)n1	n	u	u	u	21µM	n
CCOC(=O)Cn1nc2oc(=O)c(CCN3CCN(c4ccccc4OC)CC3)c(C)c2c1C	n	n	u	n	n	n
Cc1ccc(CNC(=O)c2ccc3c(c2)NC(=O)C(CS(=O)(=O)Cc2ccc(F)cc2)N3)cc1 (configuration not stated)	n	x	n	x	n	n
CCN(CCCNC(=O)C1CCN(C(=O)c2cc3sccc3n2C)CC1)Cc1ccccc1	n	n	n	n	n	n
Cc1ccc(C(=O)n2c3ccccc3c3ccccc32)cc1	n	u	8.2µM	6.5µM	10µM	n
Cc1ccc(NN2C(=O)C=C(c3ccc(Cl)cc3)C2=O)cc1	u	u	12µM	u	u	n
Cc1ccc2[nH]c3c(NCCN4CCOCC4)ncnc3c2c1	n	n	u	n	n	n
CC(C)S(=O)(=O)c1oc(-c2ccc(F)cc2)nc1S(=O)(=O)c1ccccc1	1.4µM	x	x	x	x	3.2µM
CC(C)(C)CC(C)(C)NC(=O)CSCC(=O)Nc1ccc2ccccc2c1	u	15.8µM	n	n[9.24 µM]	n	n
CCc1ccc(NC(=O)CSC2=Nc3ccccc3C3=NC(CCC(=O)NCc4cccs4)C(=O)N23)cc1 (configuration not stated)	n	x	n	x	n	n
COc1ccccc1OCCn1c(=S)[nH]c2ccccc21	n	n	23.1µM	u	u	n
CC1CCC/C(=C\c2ccc(O)cc2)C1=O (configuration not stated)	u	n	n	n	n	n
CC(=O)Nc1cccc(-c2ccnc3c2CC(C(=O)Nc2ccc(Cl)cc2)O3)c1 (configuration not stated)	n	u	u	20.6µM	u	n
SMILES	TGFb SMAD3 inh	HT1080-NT tox	KB-V1 cytotox	HT1080 IDH1KD tx	KB-3-1 cytotox	HepG2 tox
O=S(=O)(c1cccc(Cl)c1)N1CCN(c2nc(-c3cccs3)nc3ccccc23)CC1	n	u	n	n	u	n
CC(=O)C1=C(C)NC(SCC(=O)c2ccc(Cl)cc2)=C(C#N)C1c1ccco1 (configuration not stated)	n	u	21µM	u	n	n
Cc1cc(C)cc(N(CC(=O)N2CCC(C)CC2)S(=O)(=O)c2ccccc2)c1	n	n	16µM	u	n	n
CCOC(=O)C1CCCN(c2c(C(=O)c3ccc(C)cc3)cnc3ccc(OCC)cc23)C1 (configuration not stated)	n	x	x	x	x	n
CCn1cc2nc(SCC(=O)Nc3ccc(C)cc3)n(Cc3ccc(C)cc3)c(=O)c2n1	n	x	n	x	n	n
Cc1ccc(-n2ncc(C#N)c2/N=C/N2CCN(C)CC2)cc1	n	n	n	n	n	n
O=C(CSc1nc2cc(C(=O)NC3CCCC3)ccc2c(=O)n1CC1CCCO1)c1ccc(F)cc1 (configuration not stated)	n	x	u	x	n	n
CC(=O)c1c(C)[nH]c(C(=O)COc2cc(C)cc(C)c2)c1C	n	n	2.6µM	u	n	n
CCCSc1nc2cc(OC)c(OC)cc2c(=N)n1CCCN1CCOCC1	n	15µM	u	u	n	n
COC(=O)c1cc(NC(=O)Nc2cccc(Cl)c2)ccc1Cl	15.8µM	12.6µM	23.1µM	u	n	n
COc1ccc(/C=N/NC(=O)C(=O)N2CCCCCC2)cc1	n	n	n	n	n	n
CC(NCCCOc1cccc2ccccc12)c1ccccc1 (configuration not stated)	u	u	n	u	n	20µM
